# Records with an inconclusive call do not appear. Where a call stands in place of a potency, no number is given. Calls of active or inactive are those of the source. Calls follow the shape of the full dose curve.
# Test: qHTS for Inhibitors of Cell Surface uPA Generation: Wild-type Protective Antigen (WT-PrAg) Counterscreen for Cherry-picked Compounds
# Conditions: cells, WT protective antigen toxicity counterscreen; series mostly up to 115 µM
row,SMILES,Potency
1,O=C1C[C@@H]2CCN3C(=O)CCC[C@@H]([C@H]23)[C@H]1Cc1ccccc1,inactive
2,Cc1nc(NC(=O)CSc2nnc(C3CC3)n2C)sc1C(=O)N(C)C,inactive
3,COC(/C=C/Nc1ccc(Cl)cc1)=C(C#N)C#N,inactive
4,COc1cc(C(=O)N/N=C(\Cc2ncc[nH]2)c2ccccc2)cc(OC)c1OC,inactive
5,O=C(CSc1ccc([N+](=O)[O-])cn1)Nc1nccs1,inactive
6,COCC(=O)N1CCC(n2nccc2NC(=O)c2ccccc2OC)CC1,inactive
7,CCOc1ccccc1C(=O)NC1CCN(CC(=O)Nc2cc(OC)ccc2OC)CC1,inactive
8,CCc1ccc(NCc2nc(-c3ccccc3)no2)cc1,inactive
9,O=C(CCc1ccccc1)NNC(=O)c1cccc(F)c1,inactive
10,CC1CC(C)(C)Nc2ccc(N=O)cc21 (stereo not given),inactive
11,CCOCc1nnc(NC(=O)C2CCN(C(=O)C3CC(=O)N(c4ccc(C)cc4)C3)CC2)s1 (stereo not given),inactive
12,Cc1ccc(-c2cc(C(=O)NCC3CCCO3)no2)cc1 (stereo not given),inactive
13,Cc1ccc(Cl)c(N/C=C/C(=O)c2ccccc2)c1,inactive
14,O=C(c1ccccn1)C1CCCN(Cc2cn[nH]c2-c2cc3ccccc3o2)C1 (stereo not given),inactive
15,Cc1nn2c(=O)cc(CSc3nc4ccccc4[nH]3)nc2s1,inactive
16,O=P1(NCCCl)OCCCN1CCCl (stereo not given),inactive
17,O=C(COC(=O)C1CC2C=CC1C2)NCc1ccccc1Cl (stereo not given),inactive
18,Cc1nc2ccc(Br)cn2c1C(=O)N/N=C\c1ccccc1Cl,inactive
19,Cc1cc(N)n(Cc2ccc(Cl)cc2)n1,inactive
20,O=C(C1CCN(c2nnc(N3CCCC3=O)s2)CC1)N1CCN(c2cccc(C(F)(F)F)c2)CC1,inactive
